Here are results for six compounds from PubChem BioAssay (Tox21).

Assay [1] in a line: Nuclear factor erythroid 2-related factor 2/antioxidant responsive element (Nrf2/ARE) small molecule agonists: qHTS cell viability counter screen in human keratinocytes (AID 1919968; active = well fitted curve in the direction sought with a large enough effect in the repeat runs; an effect the other way counts as inactive or inconclusive; note: nearly all actives have a fitted effect of over 55% in size). The procedure, abridged: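 KeratinoSens HaCaT cells, 1,500/well, preincubated 5 h, then exposed to compounds in DMSO for 23 h at 37 C/5% CO2. Viability read as CellTiter-Fluor fluorescence after 1 h, in the same wells as the ARE-luciferase read.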

A short description of assay [2]: Nuclear factor erythroid 2-related factor 2/antioxidant responsive element (Nrf2/ARE) small molecule agonists: luciferase reporter gene qHTS assay in human keratinocytes (AID 1919969). Note: nearly all actives have a fitted effect of over 35% in size. Note: potency is the fitted concentration of half-maximal effect.
The target in assay [3] is Gonadotropin-releasing hormone receptor (Homo sapiens) (UniProt P30968). The assay can be described thus: Human gonadotropin-releasing hormone receptor (GnRHR) small molecule agonists, calcium flux assay in GnRHR-HEK293 cells (AID 1920063). Note: nearly all actives have a fitted effect of over 35% in size. A digest of the protocol: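 HEK293 cells stably expressing human GnRHR were dye-loaded for 1 h at 37 C. Compound was added in agonist mode and fluorescence (Ex/Em 480/540) recorded kinetically for 3 min. Fifteen concentrations, triplicates.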
Gonadotropin-releasing hormone receptor (Homo sapiens), sequence (P30968 whole entry, looked up): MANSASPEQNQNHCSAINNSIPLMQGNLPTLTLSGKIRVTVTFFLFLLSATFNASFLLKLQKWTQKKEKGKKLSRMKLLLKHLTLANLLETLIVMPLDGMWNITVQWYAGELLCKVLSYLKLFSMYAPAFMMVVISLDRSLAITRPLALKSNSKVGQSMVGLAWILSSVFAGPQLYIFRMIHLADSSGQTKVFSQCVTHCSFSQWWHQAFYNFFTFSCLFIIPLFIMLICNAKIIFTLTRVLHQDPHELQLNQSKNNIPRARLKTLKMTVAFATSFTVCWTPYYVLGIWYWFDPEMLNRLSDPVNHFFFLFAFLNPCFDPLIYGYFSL

Assay [4] deals with KiSS-1 receptor (Homo sapiens) (UniProt Q969F8). The assay can be described thus: Human kisspeptin (KISS1R) small molecule agonists, calcium flux assay in KISS1R-HEK293 cells (AID 1920064; active = well fitted curve in the direction sought with a large enough effect in the repeat runs; an effect the other way counts as inactive or inconclusive). The procedure, abridged: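 HEK293 cells stably expressing human KISS1R were loaded with calcium dye for 1 h at 37 C, then given compound; fluorescence (Ex/Em 480/540) was read kinetically for 3 min. Fifteen concentrations, triplicate.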
KiSS-1 receptor (Homo sapiens), sequence (Q969F8 whole entry, looked up): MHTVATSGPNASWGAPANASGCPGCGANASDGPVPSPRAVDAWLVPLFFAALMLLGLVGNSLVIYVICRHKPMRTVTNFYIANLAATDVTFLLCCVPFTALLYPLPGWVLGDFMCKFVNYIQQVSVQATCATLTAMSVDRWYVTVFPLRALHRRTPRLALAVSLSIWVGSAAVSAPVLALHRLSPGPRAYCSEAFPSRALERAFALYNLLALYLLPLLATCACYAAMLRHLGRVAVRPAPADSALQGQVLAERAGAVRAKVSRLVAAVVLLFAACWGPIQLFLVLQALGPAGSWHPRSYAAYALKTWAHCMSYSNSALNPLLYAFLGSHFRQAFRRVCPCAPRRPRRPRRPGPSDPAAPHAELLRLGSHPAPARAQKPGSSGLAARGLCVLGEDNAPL

Assay [5] can be described thus: G protein-coupled receptor (GPCR) small molecule agonists, calcium flux assay: HEK293 wild type cell line counter screen (AID 1920065). A digest of the protocol:
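Wild-type HEK293 cells plated 18 h, loaded with calcium dye 1 h at 37 C, then compounds added in agonist mode (ATP as positive control). Kinetic fluorescence Ex/Em 480/540 recorded 3 min at 1 sec intervals; 15 concentrations, triplicate.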

A short description of assay [6]: p53 small molecule agonists, cell-based qHTS assay with human liver microsomes: qHTS cell viability counter screen (AID 1963579). Note: nearly all actives have a fitted effect of over 45% in size. The procedure, abridged: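 Cytotoxicity counter screen: p53RE-bla, 4,000 cells/well; 5 h settle, 37 C/5% CO2; cpd + HLM 0.5 mg/mL + NADPH 0.5 mg/mL (final); 16 h, 37 C; CellTiter-Glo, 30 min RT, luminescence.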
Assay [7] is described as follows: p53 small molecule agonists, cell-based qHTS assay with rat liver microsomes: qHTS cell viability counter screen (AID 1963580). Note: nearly all actives have a fitted effect of over 45% in size. The procedure, abridged: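 HCT-116 p53RE-bla, 4,000 cells/well, 5 h pre-incubation; cpd + rat liver microsomes 0.5 mg/mL + NADPH 0.5 mg/mL (final); 16 h, 37 C; CellTiter-Glo, 30 min RT; luminescence.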
A short description of assay [8]: p53 small molecule agonists, cell-based qHTS assay: qHTS cell viability counter screen (AID 1963581). Note: nearly all actives have a fitted effect of over 45% in size. A digest of the protocol:
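p53RE-bla HCT-116 cells, compounds added 5 h after plating and incubated 16 h at 37 C. Cytotoxicity measured in the same wells as intracellular ATP by CellTiter-Glo luminescence after 30 min at room temperature.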

Assay [9] is described as follows: p53 small molecule agonists, cell-based qHTS assay (AID 1963582; active = well fitted activation curve with a large enough effect in the signal ratio in the repeat runs, not every such curve was filed as active; the % refers to the signal ratio). The procedure, abridged: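 p53RE-bla reporter cells, compounds added in DMSO after 5 h plating, incubated 16 h at 37 C. Beta-lactamase read via 2 h room-temperature LiveBLAzer B/G FRET substrate, fluorescence intensity.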
Assay [10] has as its target 5-hydroxytryptamine receptor 2A (Homo sapiens) (UniProt P28223). The assay can be described thus: 5-hydroxytryptamine receptor 2A (HTR2A) small molecule antagonists, cell-based qHTS assay (AID 1963586). Note: nearly all actives have a fitted effect of over 45% in size. A digest of the protocol:
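Antagonist-mode intracellular calcium assay: DOI (4 nM) added after 5 min compound pre-incubation at room temperature to dye-loaded HTR2A-CHO cells. Fluorescence followed for 3 min, sampled every second.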

For assay [11] the target is unchanged. The assay can be described thus: 5-hydroxytryptamine receptor 2A (HTR2A) small molecule agonists, cell-based qHTS assay (AID 1963587). Note: nearly all actives have a fitted effect of over 30% in size. The procedure, abridged:
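Kinetic calcium-flux fluorescence (2 min, 1 sec intervals) after compound addition in agonist mode. HTR2A-CHO cells were cultured 18 h, then dye-loaded 1 h at 37 C.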

The target in assay [12] is Muscarinic acetylcholine receptor M1 (Homo sapiens) (UniProt P11229). The assay can be described thus: Cholinergic receptor muscarinic 1 (CHRM1) small molecule antagonists, cell-based qHTS assay (AID 1963588). Note: nearly all actives have a fitted effect of over 40% in size. A digest of the protocol:
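CHRM1-CHO calcium-flux assay, antagonist mode. Cells were seeded 18 h, dye-loaded 1 h at 37 C and given compound for 5 min at RT, then acetylcholine was added at 50nM. FDSS fluorescence was read 3 min; 15 concentrations, three runs.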

Assay [13] shares this target. The assay can be described thus: Cholinergic receptor muscarinic 1 (CHRM1) small molecule agonists, cell-based qHTS assay (AID 1963589). Note: nearly all actives have a fitted effect of over 35% in size. The procedure, abridged: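 CHO cells stably expressing human CHRM1 were loaded with calcium dye for 1 h at 37 C, then compound was added in agonist mode. Intracellular calcium fluorescence was followed kinetically at 1 s intervals. Fifteen concentrations were tested in three independent runs.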

The nature of assay [14]: cAMP Responsive Elements (CRE) small molecule agonists, cell-based qHTS assay (AID 1963590). A digest of the protocol:
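CRE-bla HEK 293T cells, 2,000/well in DMEM with 10% dialyzed FBS and 25 mM HEPES, pre-incubated 18 h at 37 C, then exposed to compound 3 h at 37 C. Beta-lactamase reporter read with LiveBLAzer B/G FRET substrate after 2 h at room temperature.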

Assay [15] is described as follows: cAMP Responsive Elements (CRE) small molecule antagonists, cell-based qHTS assay (AID 1963591; active = well fitted inhibition curve with a large enough effect in the signal ratio in the repeat runs, not every such curve was filed as active; the % refers to the signal ratio). A digest of the protocol:
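CRE-bla HEK293T cells plated 18 h, then given compound plus NKH477 at 0.25 uM final for 3 h at 37C. Beta-lactamase reporter read with LiveBLAzer B/G FRET substrate after 2 h at room temperature.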

The target in assay [16] is Beta-2 adrenergic receptor (Homo sapiens) (UniProt P07550). The assay can be described thus: Adrenergic beta2 receptor (ADRB2) small molecule antagonists, cell-based qHTS assay (AID 1963592). Note: series mostly up to about 92 µM; nearly all actives have a fitted effect of over 50% in size. A digest of the protocol: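 Cells (CHO, stable ADRB2 overexpression) incubated 18-20hr at 37C; compounds added from DMSO; agonist mix (1nM isoproterenol, 100uM IBMX, 25uM Ro-20-1724) added; 0.5hr RT; d2-cAMP and anti-cAMP-cryptate added; 1hr RT; 665/615 nm read.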
Beta-2 adrenergic receptor (Homo sapiens), sequence (P07550 whole entry, looked up): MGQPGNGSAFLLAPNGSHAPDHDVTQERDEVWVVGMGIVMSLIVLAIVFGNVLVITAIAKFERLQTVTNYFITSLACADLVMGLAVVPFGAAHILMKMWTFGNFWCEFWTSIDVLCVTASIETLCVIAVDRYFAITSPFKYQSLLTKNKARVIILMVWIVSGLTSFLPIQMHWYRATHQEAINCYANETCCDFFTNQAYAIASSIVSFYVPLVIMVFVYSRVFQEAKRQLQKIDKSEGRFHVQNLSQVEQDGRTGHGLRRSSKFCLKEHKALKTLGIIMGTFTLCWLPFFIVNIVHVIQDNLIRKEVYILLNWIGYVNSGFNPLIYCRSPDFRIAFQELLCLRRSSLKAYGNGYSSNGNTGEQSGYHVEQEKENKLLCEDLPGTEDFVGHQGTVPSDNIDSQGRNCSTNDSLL

Assay [17] has the same target. The assay can be described thus: Adrenergic beta2 receptor (ADRB2) small molecule agonists, cell-based qHTS assay (AID 1963593).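 Note: CHO cells stably overexpressing human ADRB2.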 The procedure, abridged:
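CHO cells stably over-expressing ADRB2 were plated overnight at 37C, then dosed with compounds plus a stimulation mix containing 100uM IBMX and 25uM Ro-20-1724 for 0.5hr at room temperature. cAMP was measured by HTRF competition, 1hr.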

For assay [18], the target named is D(2) dopamine receptor (Homo sapiens) (UniProt P14416). The assay can be described thus: Dopamine D2 receptor (DRD2) small molecule agonists, cell-based qHTS assay (AID 1963594). Note: nearly all actives have a fitted effect of over 35% in size. A digest of the protocol: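 cAMP accumulation in DRD2-HEK293 cells measured by HTRF after 1 h detection; compounds added 10 min before NKH477 (200nM […]) forskolin-analogue stimulation, 30 min at room temperature, with Ro20-1724 present at 0.1 mM final.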
D(2) dopamine receptor (Homo sapiens), sequence (P14416 whole entry, looked up): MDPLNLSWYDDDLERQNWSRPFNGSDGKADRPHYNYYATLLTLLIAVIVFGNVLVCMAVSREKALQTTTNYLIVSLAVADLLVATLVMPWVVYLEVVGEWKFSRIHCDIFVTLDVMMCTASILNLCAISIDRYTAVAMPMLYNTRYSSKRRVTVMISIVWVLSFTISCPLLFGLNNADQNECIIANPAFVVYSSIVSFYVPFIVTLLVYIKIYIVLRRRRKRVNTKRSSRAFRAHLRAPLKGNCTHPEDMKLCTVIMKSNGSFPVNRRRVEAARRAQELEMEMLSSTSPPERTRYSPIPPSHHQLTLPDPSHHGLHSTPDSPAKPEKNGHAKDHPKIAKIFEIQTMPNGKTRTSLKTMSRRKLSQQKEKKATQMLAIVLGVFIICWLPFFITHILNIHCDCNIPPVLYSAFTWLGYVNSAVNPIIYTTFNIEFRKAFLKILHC

Assay [19] has the same target. The assay can be described thus: Dopamine D2 receptor (DRD2) small molecule antagonists, cell-based qHTS assay (AID 1963595; active = well fitted inhibition curve with a large enough effect in the signal ratio in the repeat runs, with a control signal flat; the % refers to the signal ratio). A digest of the protocol: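 In this cell-based antagonist screen, compounds act for 10 min at room temperature before a 30 min challenge with 12 nM quinpirole and 200 nM NKH477. cAMP is quantified by HTRF competition in DRD2-HEK293 cells containing 0.1 mM Ro20-1724.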

Assay [20] is described as follows: p53 small molecule agonists, cell-based qHTS assay with rat liver microsomes (AID 1963578). A digest of the protocol:
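Cells carrying a p53 response element–beta-lactamase reporter were plated and rested 5 h, then dosed with compound in DMSO plus rat liver microsomes and NADPH, each at 0.5 mg/mL final. After 16 h at 37 C, LiveBLAzer substrate was added for 2 h.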

Each structure is given as a SMILES string. Values without a mark were called inactive. Records with an inconclusive call do not appear. Active and inactive are the calls of the source. Unless noted, calls come from the whole dose curve.
% is set by controls: 0 for no effect and ±100 for the full control effect.

5-hydroxytryptamine receptor 2A (Homo sapiens), sequence (P28223 whole entry, looked up): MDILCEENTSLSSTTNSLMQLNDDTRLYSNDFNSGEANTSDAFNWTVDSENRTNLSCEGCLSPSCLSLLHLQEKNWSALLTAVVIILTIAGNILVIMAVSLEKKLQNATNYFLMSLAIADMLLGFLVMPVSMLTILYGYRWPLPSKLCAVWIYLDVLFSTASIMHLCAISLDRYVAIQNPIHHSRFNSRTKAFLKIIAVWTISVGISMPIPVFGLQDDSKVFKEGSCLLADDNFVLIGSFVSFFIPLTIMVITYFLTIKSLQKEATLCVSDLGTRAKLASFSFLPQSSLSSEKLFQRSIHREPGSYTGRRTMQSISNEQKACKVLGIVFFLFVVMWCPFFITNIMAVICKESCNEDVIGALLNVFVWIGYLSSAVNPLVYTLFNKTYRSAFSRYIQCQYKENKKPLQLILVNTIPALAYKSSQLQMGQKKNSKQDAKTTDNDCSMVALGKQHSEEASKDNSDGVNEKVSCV
Muscarinic acetylcholine receptor M1 (Homo sapiens), sequence (P11229 whole entry, looked up): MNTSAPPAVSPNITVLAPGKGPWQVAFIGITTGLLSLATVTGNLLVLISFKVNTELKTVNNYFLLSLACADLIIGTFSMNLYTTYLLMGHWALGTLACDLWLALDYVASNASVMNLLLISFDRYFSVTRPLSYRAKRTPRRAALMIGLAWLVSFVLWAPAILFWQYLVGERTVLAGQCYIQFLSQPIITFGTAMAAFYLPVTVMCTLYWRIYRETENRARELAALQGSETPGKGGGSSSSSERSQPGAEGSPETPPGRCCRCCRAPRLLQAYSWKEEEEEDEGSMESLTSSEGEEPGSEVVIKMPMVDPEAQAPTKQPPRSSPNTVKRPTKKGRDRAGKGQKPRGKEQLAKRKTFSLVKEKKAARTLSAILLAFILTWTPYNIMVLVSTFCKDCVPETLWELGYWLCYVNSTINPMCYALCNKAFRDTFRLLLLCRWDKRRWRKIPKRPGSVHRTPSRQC

Consider `C=C(C)C(=O)OCCOP(=O)(O)O`, for which the Potency entry in assay [1], in assay [2], in assay [3], in assay [4], in assay [5] and in assay [6] was “inactive” in each case. For the same compound, the Potency result in [7], in [8], in assay [9], in [10], in assay [11] and in [12] was “inactive” each time. Further, the Potency result in [13], in assay [14], in assay [15], in assay [16], in assay [17] and in assay [18] was “inactive” in each case. The Potency entry in [19] was “inactive”.
Take `OCCOc1ccc(OCCO)cc1`: the Potency result in assay [1], in assay [2], in assay [3], in assay [4], in assay [5] and in assay [20] was “inactive” in each case. Also, the Potency result in assay [7], in assay [8], in assay [10], in assay [11], in assay [12] and in assay [13] was “inactive” in each case. Besides, the Potency result in assay [14], in assay [15], in assay [16], in assay [18] and in assay [19] was “inactive” each time.
Turning to `CCCCCCCC/C=C\CCCCCCCC(=O)OCCCC`, the activity change, negative = cytotoxicity in assay [1] was 4.3% [at 19 µM]; in assay [6] it was 0.909% [at 13.5 µM]; in [7], 7.39% [at 13.5 µM]; in [8], 6.46% [at 13.5 µM]. Also, in assay [2], the activity, positive = activation is 8.08% [at 19 µM]. Moreover, the activity change in assay [3] is 1.13% [at 11.8 µM, active compounds read high]. Moreover, the activation in assay [4] is 1.04% [at 15.8 µM]; in [5], 0.0792% [at 11.8 µM]; in [9], -0.177% [at 13.5 µM]; in assay [11] it was 5.55% [at 15.9 µM]; in assay [13], -0.0084% [at 15.8 µM]; in assay [14], 0.955% [at 19 µM]. Also, the activation in [17] was 25.8% [at 19 µM]; in [18], -5.29% [at 19 µM]. Further, the activity, negative = inhibition in assay [10] is -6.13% [at 12.7 µM]; in [12], 5.7% [at 12.6 µM]. Moreover, the values for the activity change, negative = inhibition in assay [15], in assay [16] and in [19] were -13.9% [at 18.9 µM], -2.11% [at 19 µM] and -12.5% [at 18.9 µM], respectively.
As to `CCN(Cc1cccc(S(=O)(=O)O)c1)c1ccccc1`, the Potency entry in assay [1], in [2], in assay [3], in [4], in assay [5] and in assay [20] was “inactive” in each case. The Potency result in [7], in assay [9], in assay [10], in [11], in assay [12] and in assay [13] was “inactive” throughout. In addition, the Potency result in assay [14], in [15], in [16] and in assay [18] was “inactive” each time.
Take `Oc1ccc(OCc2ccccc2)cc1`: the Potency result in assay [1], in assay [3], in assay [4], in assay [5], in assay [20] and in assay [7] was “inactive” throughout. Moreover, the Potency result in [8], in assay [9], in assay [14], in assay [16], in assay [17] and in assay [18] was “inactive” in each case. The Potency result in assay [19] is “inactive”. Moreover, in [2], the Potency was 8.45 µM (active).
For `OC/C=C/CO`, the Potency result in assay [1], in [2], in [3], in assay [4], in [5] and in assay [6] was “inactive” throughout. Besides, the Potency result in assay [7], in assay [8], in [9], in assay [10], in [11] and in [12] was “inactive” each time. The Potency result in assay [13], in [14], in assay [15], in assay [16], in [18] and in assay [19] was “inactive” in each case.
